Screening data (PubChem)
14-3-3 Bad inh: disrupts binding of bovine 14-3-3 zeta to phospho-Bad peptide; P63103; TR-FRET 14-3-3zeta/Dy647-pBad peptide displacement, 1 h; inhibition, % at 21.7 µM; hit rate 0.71% among 220,000;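 active = inhibition above about 70%, limit read from the data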;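 note: 0% = full 14-3-3 plus peptide FRET controls and 100% = background without 14-3-3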
Target sequence (P63103 whole entry, looked up): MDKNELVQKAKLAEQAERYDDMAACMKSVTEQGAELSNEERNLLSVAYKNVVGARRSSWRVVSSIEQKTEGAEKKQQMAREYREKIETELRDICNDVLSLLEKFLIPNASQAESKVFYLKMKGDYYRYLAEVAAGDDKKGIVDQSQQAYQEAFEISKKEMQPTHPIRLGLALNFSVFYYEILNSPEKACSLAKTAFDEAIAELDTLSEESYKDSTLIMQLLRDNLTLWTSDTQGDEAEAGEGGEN
Mcl-1 Bim block: inhibitors of Bim-Mcl-1 interaction, human | inhibition, % at 10 µM | Q07820 | AID 1009 | hit rate 0.1% among 190,000 | Bead-based flow cytometry, Bim peptide-Mcl-1 binding; in the data active = inhibition above about 40%;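 note: 0% = no compound tracer wells and 100% = peptide blocker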
Target sequence (Q07820 whole entry, looked up): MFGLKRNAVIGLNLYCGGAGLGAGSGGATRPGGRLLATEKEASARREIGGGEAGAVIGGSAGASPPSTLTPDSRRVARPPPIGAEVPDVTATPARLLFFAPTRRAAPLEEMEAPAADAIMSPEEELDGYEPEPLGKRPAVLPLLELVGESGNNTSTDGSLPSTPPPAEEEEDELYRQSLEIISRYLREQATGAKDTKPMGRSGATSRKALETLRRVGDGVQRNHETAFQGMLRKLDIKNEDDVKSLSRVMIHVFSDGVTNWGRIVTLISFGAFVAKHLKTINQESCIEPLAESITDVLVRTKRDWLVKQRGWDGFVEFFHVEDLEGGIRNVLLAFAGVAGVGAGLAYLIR
Mcl1 Noxa PPI: Mcl-1/Noxa interaction inhibition; hit rate 1.5% among 220,000; Q07820; inhibition, % at 21.7 µM; TR-FRET Mcl-1/Noxa peptide binding, 2 h;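 active = compounds that cut the protein-peptide binding signal by more than 50% relative to plate controls in a single-dose test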;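 note: His-tagged Mcl-1 with rhodamine Noxa BH3 peptide and terbium anti-His antibody; 0% = Mcl-1 plus Noxa peptide wells and 100% = peptide-only wells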
Arbovirus inh: antivirals against arbovirus infection | hit rate 0.37% among 200,000 | arbovirus infection cell-based antiviral screen | inhibition, % at 10 µM | AID 1251; in the data active = inhibition above about 30%
Mcl1-Bid inh: disrupts binding of human Mcl-1 to Bid peptide | Q07820 | hit rate 0.97% among 220,000 | TR-FRET Mcl-1/Bid-Dy647 peptide binding, 1536-well | inhibition, % at 21.7 µM | AID 1021;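 active = compounds that cut the binding signal by more than half at the single screening dose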;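 note: His-tagged Mcl-1 with europium anti-His antibody binding Bid BH3 peptide; 0% = Mcl-1 plus peptide wells and 100% = peptide-only wells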
The depositor's hits bear a star; nt = not tested or not shown; [ ] = another dose, or the depositor's remark. Shown are actives, neighbours in structure and some others; about 3% of the full set was active somewhere.

SMILES | 14-3-3 Bad inh | Mcl-1 Bim block | Mcl1 Noxa PPI | Arbovirus inh | Mcl1-Bid inh
CCCNS(=O)(=O)c1ccc2c(c1)n(C)c(=O)n2C | 84* | 3 | 1 | -8 | -53
[O-][n+]1onc2c1CCC(=N/O)/C2=N\Nc1ccccc1 | 37 | nt | 78* | nt | -28
O=c1[nH]c(CN2CCc3ccccc3C2)nc2ccccc12 | -17 | -1 | 25 | 8 | 10
COCCNC(=O)CN1CCN(C(c2ccccc2)c2ccccc2)CC1 | 88* | -5 | 4 | 8 | 45
COCCNC(C(=O)Nc1ccc([N+](=O)[O-])cc1Br)c1ccccc1 (centres undefined) | -11 | -3 | 13 | 0 | -2
COCc1cc(CN2CCCC(CNC(=O)c3ccc(F)cc3)C2)ccc1OC (centres undefined) | -7 | 40* | -3 | 4 | -29
O=C(CNc1ccc2ccccc2c1)N/N=C/c1ccc([N+](=O)[O-])o1 | 37 | 0 | 70* | 2 | 65*
Cc1ccc(C(=O)c2ccc([N+](=O)[O-])cc2)cc1 | 0 | -5 | 26 | -2 | -8
O=C(NNC(=O)C12CC3CC(CC(C3)C1)C2)c1ccco1 | 6 | 88* | -4 | -3 | -20
O=c1c2ccccc2nc2n1CCC2 | 94* | -3 | 41 | 5 | 96*
COc1cc(OC)cc(-c2cc3nc(C)c(CCC(=O)O)c(C)n3n2)c1 | 66 | 0 | 33 | 4 | 62*
CCOC(=O)c1ccc(N2CCN(c3ccc(F)cc3)CC2)c(NC(=O)Nc2cccc(OC)c2)c1 | 22 | -3 | 15 | 2 | -31
Cc1csc(NC(=O)C2=NN(c3ccccc3)C(=O)CC2)n1 | -7 | 19 | 5 | -3 | -31
CCCCCCC(=O)N/N=C(\C)Cc1ccccc1 | -3 | -3 | 70* | 6 | -14
COc1ccc(C(c2nnnn2C(C)(C)C)N2CCN(c3nc4ccccc4s3)CC2)cc1OC (centres undefined) | 7 | -6 | 7 | 1 | 0
O=C(O)c1ccccc1NS(=O)(=O)c1ccccc1C(F)(F)F | 12 | -2 | 53* | 6 | -5
Cc1cc(C(=O)O)ccc1-n1c(C)ccc1C | 0 | 2 | 78* | 4 | 57*
COc1ccc2oc(=O)c(-c3nnc(NCc4ccco4)s3)cc2c1 | 8 | -1 | 50 | -23 | 65*
Cn1ncc2c(NNC(=O)c3ccccc3Cl)ncnc21 | -8 | -8 | -24 | -10 | -98
COc1ccc(OCCNC(=O)c2ccccc2OCC(=O)N2CCCCC2)cc1 | 0 | 68* | -13 | -2 | -7
O=C(NCc1cccnc1)C(=O)N/N=C/c1ccccc1[N+](=O)[O-] | 0 | 0 | 7 | -3 | -33
CCOC(=O)c1sc2nc(C)nc(N3CCN(c4ncccn4)CC3)c2c1C | -11 | -2 | -5 | 0 | -15
Cc1cccc(NC(=O)C2C(C(=O)O)C3C=CC2C32CC2)c1C (centres undefined) | -3 | -4 | 13 | 4 | 97*
O=C(C[n+]1cc(-c2ccccc2)n2c1CCC2)N1c2ccccc2Sc2ccccc21 | -4 | -3 | 7 | -17 | 90*
Cc1ccc(-c2ccc(=O)n(CC(=O)N3CCN(c4cc(Cl)ccc4C)CC3)n2)cc1 | -1 | -4 | -1 | -23 | 2
SMILES | 14-3-3 Bad inh | Mcl-1 Bim block | Mcl1 Noxa PPI | Arbovirus inh | Mcl1-Bid inh
NC(=O)CC(NC(=O)c1ccc(Br)cc1)c1ccc(NCCc2ccc(F)cc2)c([N+](=O)[O-])c1 (centres undefined) | 13 | nt | 12 | nt | 18
O=C(Nc1c(Cl)cccc1Cl)c1ccc(-c2ccccc2)cc1 | 4 | -2 | 10 | 7 | -10
C(=N\N1CCN(Cc2ccccc2)CC1)/c1ccccc1 | 4 | nt | -5 | nt | -73
CC(C)C[C@H](NC(=O)c1nc[nH]c1C(=O)N1CCN(C(=O)OC(C)(C)C)CC1)C(=O)OC(C)(C)C | -9 | -1 | -34 | 32* | 3
NC(=O)CC(NC(=O)Cc1ccc(Br)cc1)c1ccc(NC2CCC2)c([N+](=O)[O-])c1 (centres undefined) | 0 | nt | 51* | nt | -50
Nc1cc2nsnc2cc1Br | 8 | 0 | 61* | -1 | -44
N#Cc1ccc(Oc2nc(C#N)cc(-c3ccccc3)n2)cc1 | -2 | -1 | 14 | 15 | -9
Cc1ccc(C(C)C)c(OCC(O)CN2CCOCC2)c1 (centres undefined) | 50 | -1 | 19 | 11 | 1
CCOC(=O)c1cc([N+](=O)[O-])sc1N | -1 | 2 | -23 | -1 | -3
N#Cc1c(-c2ccco2)cc(-c2ccccc2)[nH]c1=O | 19 | nt | 47 | nt | -27
COc1ccc(OC)c(CN2CCC(C(=O)N(C)CCc3ccc(OC)c(OC)c3)CC2)c1 | 10 | -1 | 23 | -3 | 14
CN(C)S(=O)(=O)c1cccc(NC(=O)c2cc3ccccc3o2)c1 | 75*[fluorescence artefact?] | 0 | 11 | -1 | -21
O=C(c1ccc(CNS(=O)(=O)c2ccc(Br)cc2)cc1)N1CCCC1 | -1 | 42* | 4 | -1 | -33
CN(C)c1ccc(/C=N/NC(=O)c2cc(-c3ccc4c(c3)OCO4)n[nH]2)cc1 | 1 | nt | 60* | nt | 1
Cc1nc(N2CCOCC2)c2oc3ccccc3c2n1 | 5 | -3 | 9 | 5 | -1
O=C(NCc1ccc2c(c1)OCO2)C(=O)Nc1ccccc1 | -6 | -2 | 14 | 0 | -32
CCC(CC)C(=O)c1c[nH]c(C(=O)NCc2ccncc2)c1 | -4 | 0 | 13 | -2 | -1
CC1=NN2C(=N)/C(=C\c3cc(C)n(Cc4ccccc4)c3C)C(=O)N=C2S1 | 8 | nt | 8 | nt | -113
Cc1cc(N2CCN(C)CC2)n2cc(-c3ccc(F)cc3)nc2n1 | 7 | -1 | 58* | 6 | -22
Cc1ccc(-c2cn(-c3ccccc3)c(SCC(N)=O)n2)cc1C | -1 | -7 | 17 | 10 | 87*
COc1ccccc1/C=C1/SC(=O)N(CCC(=O)Nc2ccc(S(=O)(=O)Nc3nccs3)cc2)C1=O | -2 | -4 | 78* | -4 | -135
O=[N+]([O-])c1cc(/C=N/Nc2nc3ccccc3[nH]2)c(O)cc1O | 1 | 0 | 75* | -26 | -131
CCn1cc(/C=N\NC(=O)c2ccccc2Cl)cn1 | 18 | -28 | -4 | 1 | -15
O=C(/C=C/Nc1ccc([N+](=O)[O-])cc1)c1ccc(Br)cc1 | 25 | 0 | 53* | -16 | 15
O=C(CSc1nc2ccc([N+](=O)[O-])cc2[nH]1)c1ccc2ccccc2c1 | -11 | 0 | 62* | 1 | 29
SMILES | 14-3-3 Bad inh | Mcl-1 Bim block | Mcl1 Noxa PPI | Arbovirus inh | Mcl1-Bid inh
CCOC(=O)C1CCN(C(c2ccccn2)c2c(C)[nH]c3ccccc23)CC1 (centres undefined) | -8 | 2 | 59* | -12 | 4
CCN(CC)C(=O)N1CCN(C(=O)N(CC)CC)CC1 | -1 | -2 | -8 | 5 | -32
Cc1cc(C(=O)OCC(=O)N2CC(C)OC(C)C2)ccc1[N+](=O)[O-] (centres undefined) | -5 | -1 | -4 | 21 | -14
COc1ccc(CCNCC(O)c2ccccc2)cc1 (centres undefined) | 12 | -2 | 31 | 31* | 25
Cc1c(NC(=O)c2ccc(-c3ccc([N+](=O)[O-])cc3Cl)o2)c(=O)n(-c2ccccc2)n1C | 1 | 0 | 1 | 1 | -3
CC(C)(C)n1nnnc1C(c1ccccc1)N1CCc2ccccc2C1 (centres undefined) | -4 | -2 | -4 | -34 | -20
OC(Cn1ccnc1)c1ccc(Cl)cc1Cl (centres undefined) | -1 | -4 | 18 | 1 | 6
